Measurements: PubChem BioAssay (EPA / NIEHS)
Calls of active or inactive are those of the source. Rule for the calls: active = hit-call score of the fitted dose curve at least 0.9, where 1 is the maximum; inactive = score below 0.9.

Assay: ATG_GRE_CIS: Attagene CIS-FACTORIAL HepG2 Assay for human Glucocorticoid Response Elements (GRE) (AID 2282947)
Settings: HepG2 GRE cis-reporter, Attagene multiplex mRNA; actives raise or lower the signal
Outline: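 Following 24 h chemical exposure of transiently transfected HepG2 cells, total RNA was reverse-transcribed and reporter cDNA amplified, fluorescently labelled and sized by capillary electrophoresis. Signal gain or loss was fitted relative to DMSO vehicle.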

With `Cc1c(C(=O)O)c(O)cc2c1C(=O)c1c(O)c([C@@H]3O[C@H](CO)[C@@H](O)[C@H](O)[C@H]3O)c(O)c(O)c1C2=O` as the compound, how does the outcome read?
The outcome was “inactive”.

With `Cc1cc(NC(=O)C(=O)O)cc(C)c1Oc1ccc(O)c2c1CCC2` as the compound, how does the outcome read?
Its outcome is “inactive”.

With `CCCCCCCCCCO` as the compound, how does the outcome read?
The outcome was “inactive”.

Which outcome does the source give for `COc1cc(S(=O)(=O)O)c(C)cc1N=Nc1c(O)ccc2cc(S(=O)(=O)O)ccc12` here?
Its outcome is “inactive”.

Which outcome does the source give for `CCOC(=O)C(C)(C)Oc1ccc(Cl)cc1` here?
The outcome was “inactive”.

For `CN1CCN(Cc2cc(-c3ccc4[nH]c(=O)oc4c3)co2)[C@@H](c2ccc(F)cc2)C1`, which outcome is on record?
Its outcome is “inactive”.

For `CNC(=O)[C@H]1O[C@@H](n2cnc3c(NCc4cc(Cl)ccc4OCc4cc(C)no4)ncnc32)[C@H](O)[C@@H]1N`, which outcome is on record?
Its outcome is “inactive”.

For `CCCCc1ccc2c(n1)[C@@H](c1ccc(OC)cc1C[C@H](C)C(=O)O)[C@H](C(=O)O)[C@H]2c1ccc2c(c1)OCO2`, which outcome is on record?
Its outcome is “inactive”.

For `O=C(O)CCCCC(=O)O`, which outcome is on record?
Its outcome is “inactive”.

For `CCCCCCCCCCCC(=O)OC`, which outcome is on record?
The outcome was “inactive”.

Which outcome does the source give for `Cc1ccc(Cl)cc1` here?
Its outcome is “inactive”.

With `CC(CO)OC(C)CO` (stereo not drawn) (tested in a mixture with another compound) as the compound, how does the outcome read?
Its outcome is “inactive”.

Which outcome does the source give for `COc1cc(-c2nc(NC(=O)c3cc4cc(C)cc(C)c4n3CC(=O)O)sc2CCC2CCCCC2)c(OC)cc1Cl` here?
The outcome was “inactive”.

With `Cc1ccccc1Cl` as the compound, how does the outcome read?
The outcome was “inactive”.

For `Cc1nc(C)nc(N2C[C@@H](C)N(c3ccnc([C@@H](C)O)n3)[C@@H](C)C2)n1`, which outcome is on record?
The outcome was “inactive”.

With `NS(=O)(=O)c1cc2c(cc1Cl)NCNS2(=O)=O` as the compound, how does the outcome read?
The outcome was “inactive”.

Which outcome does the source give for `NC(=O)Cn1c(=O)cc(CCN2CCN(c3nccc4sccc34)CC2)c2ccc(F)cc21` here?
The outcome was “inactive”.

With `Cc1cc(=O)[nH]c(=S)[nH]1` as the compound, how does the outcome read?
The outcome was “inactive”.

Which outcome does the source give for `CCCCN(CCCC)CCCC` here?
The outcome was “inactive”.

With `Cc1nc(-c2ccc3c(c2)CCN(CCC2CCC(NC(=O)/C=C/c4ccc(F)cc4)CC2)CC3)no1` (stereo not drawn) as the compound, how does the outcome read?
Its outcome is “inactive”.

Which outcome does the source give for `COc1cc(/C=C/C(=O)CC(=O)/C=C/c2ccc(O)c(OC)c2)ccc1O` here?
Its outcome is “inactive”.

With `O=c1[nH]cc(F)c(=O)[nH]1` as the compound, how does the outcome read?
The outcome was “inactive”.

For `CN[C@H]1CC[C@@H](c2ccc(Cl)c(Cl)c2)c2ccc(S(N)(=O)=O)cc21`, which outcome is on record?
The outcome was “inactive”.

For `Nc1nc(N)c2nc(CNc3ccc(C(=O)N[C@@H](CCC(=O)O)C(=O)O)cc3)cnc2n1`, which outcome is on record?
Its outcome is “inactive”.

Assay: ATG_ISRE_CIS: Attagene CIS-FACTORIAL HepG2 Assay for human Interferon Regulatory Factor 1 (IRF1) binding to an Interferon-Stimulated Response Element (ISRE) (AID 2282948)
Settings: HepG2 ISRE cis-reporter (Attagene), mRNA transcription readout; actives raise or lower the signal
Outline: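 Cell-based cis-reporter assay; HepG2; 24 h exposure; reporter mRNA by RT-PCR plus capillary electrophoresis fluorescence; activity in either direction scored relative to DMSO.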

For `Cc1c(C(=O)O)c(O)cc2c1C(=O)c1c(O)c([C@@H]3O[C@H](CO)[C@@H](O)[C@H](O)[C@H]3O)c(O)c(O)c1C2=O`, which outcome is on record?
The outcome was “inactive”.

For `Cc1cc(NC(=O)C(=O)O)cc(C)c1Oc1ccc(O)c2c1CCC2`, which outcome is on record?
Its outcome is “inactive”.

Which outcome does the source give for `CCCCCCCCCCO` here?
Its outcome is “inactive”.

For `CCc1c(C(=O)NN2CCCCC2)nn(-c2ccc(Cl)cc2Cl)c1-c1ccc(Br)cc1`, which AC50 is on record?
Its AC50 is 3.67 µM (active).

Which outcome does the source give for `COc1cc(S(=O)(=O)O)c(C)cc1N=Nc1c(O)ccc2cc(S(=O)(=O)O)ccc12` here?
The outcome was “inactive”.

Which outcome does the source give for `CCOC(=O)C(C)(C)Oc1ccc(Cl)cc1` here?
Its outcome is “inactive”.

Which AC50 does the source give for `CN1CCN(Cc2cc(-c3ccc4[nH]c(=O)oc4c3)co2)[C@@H](c2ccc(F)cc2)C1` here?
Its AC50 is 18 µM (active).

Which outcome does the source give for `FC(F)(F)C(F)(F)C(F)(F)C(F)(F)C(F)(F)C(F)(F)CCI` here?
Its outcome is “inactive”.

Which outcome does the source give for `CNC(=O)[C@H]1O[C@@H](n2cnc3c(NCc4cc(Cl)ccc4OCc4cc(C)no4)ncnc32)[C@H](O)[C@@H]1N` here?
Its outcome is “inactive”.

For `CCCCc1ccc2c(n1)[C@@H](c1ccc(OC)cc1C[C@H](C)C(=O)O)[C@H](C(=O)O)[C@H]2c1ccc2c(c1)OCO2`, which outcome is on record?
Its outcome is “inactive”.

With `O=C(O)CCCCC(=O)O` as the compound, how does the outcome read?
The outcome was “inactive”.

Which outcome does the source give for `CCCCCCCCCCCC(=O)OC` here?
Its outcome is “inactive”.

Which outcome does the source give for `Cc1ccc(Cl)cc1` here?
The outcome was “inactive”.

With `CC(CO)OC(C)CO` (stereo not drawn) (tested in a mixture with another compound) as the compound, how does the outcome read?
The outcome was “inactive”.

Which outcome does the source give for `COCCOCCOC` here?
Its outcome is “inactive”.

Which outcome does the source give for `CC(=O)OCCOCCOCCOC(C)=O` here?
The outcome was “inactive”.

With `COc1cc(-c2nc(NC(=O)c3cc4cc(C)cc(C)c4n3CC(=O)O)sc2CCC2CCCCC2)c(OC)cc1Cl` as the compound, how does the AC50 read?
The AC50 was 12.7 µM (active).

Which outcome does the source give for `O=C(O)Cc1ccccc1Nc1c(Cl)cccc1Cl` here?
Its outcome is “inactive”.

For `Cc1ccccc1Cl`, which outcome is on record?
The outcome was “inactive”.

For `Cc1nc(C)nc(N2C[C@@H](C)N(c3ccnc([C@@H](C)O)n3)[C@@H](C)C2)n1`, which outcome is on record?
Its outcome is “inactive”.

For `NS(=O)(=O)c1cc2c(cc1Cl)NCNS2(=O)=O`, which outcome is on record?
The outcome was “inactive”.

For `NC(=O)Cn1c(=O)cc(CCN2CCN(c3nccc4sccc34)CC2)c2ccc(F)cc21`, which outcome is on record?
Its outcome is “inactive”.

For `Cc1cc(=O)[nH]c(=S)[nH]1`, which outcome is on record?
The outcome was “inactive”.

Which outcome does the source give for `CCCCN(CCCC)CCCC` here?
Its outcome is “inactive”.

With `Cc1nc(-c2ccc3c(c2)CCN(CCC2CCC(NC(=O)/C=C/c4ccc(F)cc4)CC2)CC3)no1` (stereo not drawn) as the compound, how does the outcome read?
The outcome was “inactive”.

For `COc1cc(/C=C/C(=O)CC(=O)/C=C/c2ccc(O)c(OC)c2)ccc1O`, which AC50 is on record?
The AC50 was 33.4 µM (active).

For `O=c1[nH]cc(F)c(=O)[nH]1`, which outcome is on record?
The outcome was “inactive”.

With `CN[C@H]1CC[C@@H](c2ccc(Cl)c(Cl)c2)c2ccc(S(N)(=O)=O)cc21` as the compound, how does the outcome read?
Its outcome is “inactive”.

For `Nc1nc(N)c2nc(CNc3ccc(C(=O)N[C@@H](CCC(=O)O)C(=O)O)cc3)cnc2n1`, which outcome is on record?
Its outcome is “inactive”.
